# An excerpt weighted towards active compounds, which were near 2% of everything screened.
# CHT allo act = human CHT allosteric activation. Q9GZV3. CHT-expressing cells, membrane potential dye, choline EC20; stronger effect = higher value; LV-AA mutant CHT in HEK293 cells. B-score at 10 µM. hit rate 0.49% among 310,000;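 active means initial fluorescence not abnormally high and integrated response B-score, plate-corrected, over 3 SD above library mean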
# Target sequence (Q9GZV3 whole entry, looked up): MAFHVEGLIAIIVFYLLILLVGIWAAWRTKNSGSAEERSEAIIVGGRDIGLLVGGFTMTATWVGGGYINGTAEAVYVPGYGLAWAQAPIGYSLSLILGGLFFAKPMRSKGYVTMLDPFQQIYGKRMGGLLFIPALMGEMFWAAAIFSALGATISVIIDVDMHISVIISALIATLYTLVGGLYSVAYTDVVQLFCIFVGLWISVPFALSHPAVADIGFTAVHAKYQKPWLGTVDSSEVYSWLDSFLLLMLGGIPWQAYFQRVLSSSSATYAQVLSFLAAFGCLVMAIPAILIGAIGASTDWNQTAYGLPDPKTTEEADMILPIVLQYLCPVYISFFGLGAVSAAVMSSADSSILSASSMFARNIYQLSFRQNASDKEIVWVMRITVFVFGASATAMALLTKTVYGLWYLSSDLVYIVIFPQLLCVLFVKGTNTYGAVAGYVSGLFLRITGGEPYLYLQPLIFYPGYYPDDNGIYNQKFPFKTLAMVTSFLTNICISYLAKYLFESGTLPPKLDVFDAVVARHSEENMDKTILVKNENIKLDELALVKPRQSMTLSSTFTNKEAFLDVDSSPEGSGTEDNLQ
# CHT inh = human CHT choline transport inhibition; CHT-expressing cells, membrane potential dye, choline response; stronger effect = lower value; B-score at 10 µM; hit rate 0.86% among 310,000;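 active means B-score over 3 SD under the library average, and starting fluorescence ratio not unusually high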;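 further: choline stimulus applied at its EC90 after an EC20 pre-addition; B-score computed on integrated fluorescence ratio after choline addition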
# TAG inh = inhibitors of triacylglycerol accumulation. H9c2 cells, Nile Red lipid (TAG) fluorescence; cells loaded with 200 µM oleic acid. inhibition, % at 12.5 µM. hit rate 0.66% among 230,000. AID 651582;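 active means pattern-corrected inhibition of lipid staining of at least 50% with the nuclear-stain viability signal not falling by more than 50%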;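 further: 0% = DMSO wells and 100% = triacsin C control wells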
# Kir21 block = Kir2.1 (mouse) channel inhibition; hit rate 0.85% among 310,000; P35561; AID 1672; B-score at 10 µM; HEK293-Kir2.1, FluxOR thallium flux fluorescence; stronger effect = lower value;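 active means fluorescence ratio B-score at or below minus 3 SD of library scores, with starting-brightness B-score within 2 SD, cut at about -4.2 in these data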;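 further: channel flux triggered by added potassium and thallium sulfate stimulus; B-score of peak minus minimum fluorescence over baseline after thallium stimulus; more negative B-score means stronger Kir2.1 block with less thallium influx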
# CHT activ conf = confirmation of human choline transporter (CHT) activators; activation, % at 10 µM; CHT-expressing cells, membrane potential dye fluorescence (FDSS); % of choline EC20–EC90 response window; HEK293 expressing CHT LV-AA mutant; choline added at its EC20; hit rate 91% among 2,500; shares compounds with CHT allo act; AID 504833;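 active means primary screen active, with duplicate mean activation above negative control mean plus 3 SD, cut at about 11% in these data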
# HEK293 MP dye = activity in parental HEK293 cells lacking CHT; shares compounds with CHT allo act; membrane potential dye fluorescence (FDSS); measured after EC20 choline addition; ratio readout change at 10 µM, hits read low; hit rate 62% among 2,500;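 active means duplicate-averaged ratio beyond 3 SD from buffer wells, up or down, though filed actives are nearly all decreases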
# The depositor's hits bear a star; i = inactive; / = no result given.
SMILES,CHT allo act,CHT inh,TAG inh,Kir21 block,CHT activ conf,HEK293 MP dye
C[n+]1cn(CC(O)COCc2ccccc2)c2ccccc21 (configuration not stated),i,i,/,0.34,/,/
CCOC(=O)Cc1c[nH]c(=S)[nH]c1=O,i,i,/,1.28,/,/
COc1ccc(CNc2ccc3c(c2)nc(C)n3C)cc1OC,6.62*,i,7.6,-0.27,26.2*,-47.6*
COc1ccc2c(c1)C(C)=CC(C)(C)N2S(=O)(=O)c1ccc(C)cc1,7.9*,i,19.6,-0.26,40.6*,i
CN(Cc1ccc(F)cc1)C(=O)C(c1ccccc1)c1ccccc1,i,i,/,-1.2,36.5*,i
CCCCN(CCCC)CCNC(=O)c1cn(CC)c2ccc(S(=O)(=O)N3CCCC3)cc2c1=O,i,i,/,0.03,/,/
CCOC(=O)c1ccc2c(c1)n(CCCS(=O)(=O)[O-])c(/C=C/c1ccc(Cl)cc1)[n+]2CC,11.2*,i,7.1,0,71.0*,-86.2*
CC1CCCCN1C(=O)CCS(=O)(=O)c1cc2c(cc1Cl)NC(=O)CO2 (configuration not stated),i,i,11.1,1.33,/,/
CCCCn1c(=N)n(CC(O)COc2ccccc2)c2ccccc21 (configuration not stated),i,i,-1.5,-3.7,35.5*,i
COCCn1c(-c2ccc(Br)cc2)csc1=Nc1cccnc1,i,i,-20.0,0.81,/,/
Nc1ccc(Br)c[n+]1Cc1cccc2cccnc12,i,i,-1.1,-1.28,34.0*,-46*
Cc1cccc(C)c1NC(=O)COc1ccccc1C(=O)Nc1ccc(Br)cn1,i,i,/,-2.34,/,/
Cc1c(Cl)cccc1NC(=O)COC(=O)c1c2c(nc3ccccc13)CCN(Cc1ccccc1)C2,i,i,/,2.13,20.6*,i
Cn1ccnc1C1CCCCN1Cc1nc(-c2ccc3c(c2)OCO3)no1 (configuration not stated),i,i,-0.1,-0.79,/,/
O=C(Nc1c(C(=O)N2CCC(N3CCCCC3)CC2)oc2ccccc12)c1c(F)cccc1F,i,i,/,0.25,/,/
N=c1c2c3c(sc2ncn1Cc1ccco1)CCCCC3,i,i,/,-0.42,/,/
Cc1csc(NC(=O)CN2C(=O)c3ccccc3S2(=O)=O)n1,i,i,3.4,0.02,/,/
Cc1ccc2c(c1)N(CC(=O)O)C(=O)CO2,i,i,/,2.14,/,/
CCn1c2c(c(=N)c3c1CCC3)CCCC2,9.28*,i,-7.4,-1.04,67.6*,-65.4*
C[C@H](CO)N1C[C@H](C)[C@H](CN(C)C(=O)c2ccc(N3CCN(C)CC3)cc2)OCc2cnnn2CCCC1=O,/,/,-4.1,/,/,/
CCCCN(CCCC)CP(=O)(c1ccccc1)c1ccccc1,8.87*,i,4.7,0.36,30.5*,i
Cn1c(N)c(C(=O)COC(=O)c2ccc(Cl)nc2)c(=O)n(C)c1=O,7.54*,i,8.5,-0.96,21.9*,-30.5*
Clc1ccc(-c2c[n+](Cc3cccc(Cl)c3)c3n2CCC3)cc1,8.14*,i,-12.9,0.39,69.4*,-53.7*
O=[N+]([O-])c1ccc2nc(-c3cccnc3)[nH]c2c1,i,i,-1.9,-0.37,52.0*,-53.5*
CCOc1cc(/C=C(\C#N)C(=O)Nc2cccc(C(=O)O)c2)ccc1OCc1ccccc1Cl,i,i,/,1.87,/,/
SMILES,CHT allo act,CHT inh,TAG inh,Kir21 block,CHT activ conf,HEK293 MP dye
CCCN(CC(=O)Nc1ccccc1C)C(=O)c1ccc(C)c(S(=O)(=O)N2CCCCC2)c1,i,i,12.7,-1.08,14.4*,i
COc1cc2[nH]c(C(=O)NCCc3ccccc3)cc2c(OC)c1OC,i,i,/,0.15,/,/
COC(=O)CC1C(=O)NCCN1C(=O)c1ccc([N+](=O)[O-])cc1 (configuration not stated),i,i,/,0.6,/,/
CCC(C)N1CCC2(CC1)N=c1c(c3c4c5c(C)c(O)c3c(O)c1=NC(=O)C(C)=CC=C[C@H](C)[C@H](O)[C@@H](C)[C@@H](O)[C@@H](C)[C@H](OC(C)=O)[C@H](C)[C@@H](OC)C=CO[C@@](C)(O5)C4=O)N2 (some centres not stated),i,i,16.1,/,22.0*,-41.7*
C#CCOCCOCCOCCNc1nc(N2CCN(C(=O)[C@H](CCCCN)n3cc(C(N)CO)nn3)CC2)nc(N2CCN(C(=O)[C@H](CCC(=O)O)n3cc(C(N)CC(C)C)nn3)CC2)n1 (some centres not stated),/,/,/,-0.54,/,/
COc1ccc(N2CC(C)Cn3c2nc2c3c(=O)n(Cc3ccc(F)cc3)c(=O)n2C)c(OC)c1 (configuration not stated),i,i,-28.0,-1.83,18.2*,i
